In PubChem BioAssay (NCI):
This is part of a sample that, as a whole, favours compounds with a hit. Of some 83,000 tested, about 20% had one in any assay.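 Testing used 96-well plates and a 48-hour single-concentration exposure. Example: -40 means 40% of the starting cells died.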 A number with no mark means an inactive call. Activity calls are given as the source filed them. Rule for the calls: active = growth percent below 10; inactive = the rest.

Experiments:
Experiment in all cases: NCI-60 one-dose screen, 48 h (100 = growth as untreated, 0 = no growth, -100 = all killed)
[1] = system: NCI-H23 lung; conditions: 10 µM unless noted
[2] = system: NCI-H226 lung; conditions: 10 µM unless noted
[3] = system: NCI-H322M lung; conditions: 10 µM unless noted
[4] = system: HOP-62 NSCLC; conditions: 10 µM unless noted
[5] = system: NCI-H460 lung; conditions: 10 µM unless noted
[6] = system: HOP-92 NSCLC; conditions: 10 µM unless noted
[7] = system: NCI-H522 lung; conditions: 10 µM unless noted
[8] = system: 786-0 renal; conditions: 10 µM unless noted
[9] = system: COLO 205 colon; conditions: 10 µM unless noted
[10] = system: DU-145 prostate; conditions: 10 µM unless noted
[11] = system: K-562 leukemia; conditions: 10 µM unless noted
[12] = system: MALME-3M melanoma; conditions: 10 µM unless noted
[13] = system: MDA-MB-231 breast; conditions: 10 µM unless noted
[14] = system: RXF 393 renal; conditions: 10 µM unless noted
[15] = system: SF-268 CNS; conditions: 10 µM unless noted
[16] = system: SF-295 CNS; conditions: 10 µM unless noted
[17] = system: SF-539 CNS; conditions: 10 µM unless noted
[18] = system: UACC-257 melanoma; conditions: 10 µM
[19] = system: M14 melanoma; conditions: 10 µM unless noted
[20] = system: A549/ATCC NSCLC; conditions: 10 µM unless noted

SMILES | growth [1] | growth [2] | growth [3] | growth [4] | growth [5] | growth [6] | growth [7] | growth [8] | growth [9] | growth [10] | growth [11] | growth [12] | growth [13] | growth [14] | growth [15] | growth [16] | growth [17] | growth [18] | growth [19] | growth [20]
c1ccc(-c2n(Cc3ccc4ccccc4c3)c3c4ccccc4c4ccccc4c3[n+]2Cc2ccc3ccccc3c2)cc1 | -79.9% (active) | -74% (active) | -80.1% (active) | -69.2% (active) | -62.9% (active) | -77% (active) | -74.9% (active) | -67% (active) | -59.5% (active) | -94.4% (active) | -45% (active) | -81.4% (active) | -79% (active) | -83.2% (active) | -63.6% (active) | -87.1% (active) | -81.8% (active) | -38.2% (active) | -64.6% (active) | –
CCCC(=O)NC(c1cccnc1)c1cc(C(C)=O)c2cccnc2c1O (stereo not given) | 48.6% | 25% | 26.9% | 26.2% | 12.1% | 43.3% | 18.6% | 32.2% | 15.6% | 39.9% | 32.2% | 38.8% | 36.9% | 31.7% | 27.2% | 13.9% | 25.1% | 42.4% | 12.7% | –
O=c1[nH]c2cc(Cl)ccc2n1C1CCN(c2ccc3nnc(Cl)n3n2)CC1 | 91% | 87.4% | 87.7% | 95.4% | 100% | 103% | 87.2% | 97.3% | 107% | 99.8% | 81.4% | 104% | 95.6% | 83.7% | 92.5% | 87.5% | 91% | 95.9% | 98.1% | –
N#Cc1ccc(S(=O)(=O)Nc2ccc(-c3cnc(N)[nH]3)cc2)cc1 | 99.1% | 96.4% | 97.4% | 105% | 103% | 100% | 94% | 100% | 105% | 107% | – | 98% | 100% | 102% | 105% | 96.9% | 98.7% | 98.2% | 99.9% | –
O=c1[nH]c(CCl)nc2c1cnn2-c1ccccc1 | 101% | 110% | 101% | 125% | 101% | 101% | 103% | 77.9% | 114% | 98.6% | 87.5% | 110% | 101% | 94.1% | 99.9% | 110% | 97.1% | 96.2% | 95.7% | –
CNC(=O)c1c(NC(=O)c2ccc(F)cc2F)sc2c1CCC(=O)C2 | 5.55% (active) | 15.7% | 33.3% | 16.3% | 1.92% (active) | -34% (active) | -10.1% (active) | 24% | -74% (active) | 66.4% | 12.7% | -9.54% (active) | -16.6% (active) | -28.9% (active) | 20.3% | -3.76% (active) | -28.6% (active) | -2.26% (active) | 19.3% | –
O=c1cc(-c2ccccc2)nc2sc(-c3c[nH]c4ccc(F)cc34)nn12 | 73.2% | 41% | 61.2% | 19.1% | 17.2% | -1.32% (active) | 62.6% | 15.8% | 74.7% | 63.3% | – | 21.9% | 51.8% | 40.5% | 82.9% | 82.9% | 68% | – | 63.5% | 58.7%
COc1cc2c3c(n(CCCN4CCC[C@H]4C(N)=O)c(=O)c2cc1OC)-c1cc2c(cc1C3=O)OCO2 | -3.5% (active) | -15% (active) | 26.1% | -0.224% (active) | 0.252% (active) | 23.9% | 22% | -10.3% (active) | 16.4% | 16.2% | – | 27.5% | 17.3% | 7.89% (active) | 27.6% | 7.46% (active) | -2.78% (active) | – | 6.29% (active) | 30.7%
O=C(CN1C(=O)CSC1=O)Nc1ccc(C(=O)/C=C/c2cc3ccccc3nc2Cl)cc1 | 68.4% | 89.1% | 96.1% | 97.5% | 85.7% | 94.4% | 66.9% | 73.3% | 111% | 90.3% | 37.2% | 91.8% | 90.4% | 17.6% | 78.8% | 77% | 79.1% | 75.3% | 83.7% | –
COc1ccc(Cn2cc3c(c2-c2ccccc2)CCCc2cnoc2-3)cc1 | 77.6% | 79% | 76% | 63.8% | 26.9% | 72% | 34.9% | 73.3% | 40.9% | 78.9% | 28.5% | 41.9% | 60.8% | 76.4% | 73.1% | 30% | 52.6% | 76% | 40.5% | –
COc1cc(/C=N/n2cnc3oc(-c4ccccc4)cc3c2=N)cc(CN2CCCCC2)c1O | -56.4% (active) | -3.78% (active) | -1.45% (active) | -39.2% (active) | -72.7% (active) | 86.2% | -42.2% (active) | -79.5% (active) | 11.7% | -82.8% (active) | 3.54% (active) | -81% (active) | -73.4% (active) | -66.7% (active) | -66.9% (active) | -96% (active) | -87.9% (active) | -27% (active) | -83.5% (active) | –
C=CCn1c(SCC(=O)Nc2cccc(C(=O)/C=C/c3ccc(Br)cc3)c2)nc2ccccc2c1=O | 85.1% | 94.1% | 86.6% | 96.8% | 94.9% | 78.4% | 75.3% | 97.7% | 111% | 95.7% | – | 72.7% | 81.2% | 71.1% | 90.3% | 91.4% | 66.6% | 105% | 85.4% | –
CC(C)(C)CC(C)(C)n1nnnc1C(Nc1ccccc1)c1cc2cccc3ccc4cccc1c4c32 (stereo not given) | 82.3% | 84% | 91.5% | 86.1% | 81.7% | 49.7% | 72% | 88.4% | 96.4% | 96.9% | 72.6% | 87.4% | 75.1% | 79.5% | 82.4% | 86.5% | 95.7% | 95.5% | 90.2% | –
CS(=O)(=O)c1ccc2c(c1)c1c(n2S(=O)(=O)c2ccc(Cl)cc2)CCCC1 | 36.3% | 53.6% | 49.1% | 38.5% | 9.54% (active) | 32.7% | -44.5% (active) | 40.4% | -36.3% (active) | 22.9% | – | 54.5% | 29.8% | -0.699% (active) | 63.3% | 21% | 2.97% (active) | 60.6% | 26.3% | –
NS(=O)(=O)c1ccc(Nc2nc(N/N=C/c3ccc(F)cc3)nc(Nc3ccccc3)n2)cc1 | 54.2% | 50.8% | 58.1% | 17.9% | 65.1% | – | 15.5% | 58.8% | 20.9% | 31.1% | 54.6% | 57.5% | 61.8% | 57.9% | 41.3% | 70.1% | 62.2% | 47.2% | 57.9% | 7.78% (active)
